Laboratory results: the supplement of paper PMC10849652
About 8,800 targets were measured; listed, in parts, are those with a hit and a random draw of the rest. About 0.5% of all pairs of compound and target were hits. A number with no mark means an inactive call.

Tests used:
Test in all cases: log2 fold change, soluble protein after heating vs DMSO (PISA); higher = thermal stabilisation; K562 lysate, 10 uM; active = over 0.2 and 3.5 SD of the protein, either way, in both replicates (recomputed)
vemurafenib = compound: CCCS(=O)(=O)Nc1ccc(F)c(C(=O)c2c[nH]c3ncc(-c4ccc(Cl)cc4)cc23)c1F [vemurafenib]
How it was run: (§1)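 Dounce homogenisation of K562 pellets in PBS pH 7.4 with 1 mM MgCl2 produced a crude extract, used at 1 mg/mL protein. Exposure to 10 μM compound lasted 30 min, and aliquots were then heated for 3 min across 48°C-58°C, pooled and brought to 0.5% NP-40 at 4°C. The supernatant after 21,000xg for 90 min was quantified by TMTpro 16plex LC-MS/MS with channel sums equalised. Duplicate values are given as log-two fold change in thermal stability relative to solvent controls.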

[1] = compound: CCCS(=O)(=O)Nc1ccc(F)c(C(=O)c2c[nH]c3ncc(Cl)cc23)c1F
How it was run: as §1

barasertib = compound: CCN(CCCOc1ccc2c(Nc3cc(CC(=O)Nc4cccc(F)c4)[nH]n3)ncnc2c1)CCOP(=O)(O)O [barasertib]
How it was run: as §1

[2] = compound: CC[C@@H]1C(=O)N(C)c2cnc(Nc3ccc(C(=O)NC4CCN(C)CC4)cc3OC)nc2N1C1CCCC1
How it was run: as §1

volasertib = compound: CC[C@@H]1C(=O)N(C)c2cnc(Nc3ccc(C(=O)N[C@H]4CC[C@H](N5CCN(CC6CC6)CC5)CC4)cc3OC)nc2N1C(C)C [volasertib]
How it was run: as §1

[3] = compound: CCn1c(C(=O)N(C2CC2)C2CC2)cc2c3c(ncn3C)c(Nc3cc(C)n(C)n3)nc21
How it was run: as §1

[4] = compound: CCn1cc(-c2ccnc3[nH]c(-c4cccc(CN(C)C)c4)cc23)c(-c2ccc(NC(=O)N(C)C)cc2)n1
How it was run: as §1

[5] = compound: CN1CCC(CNc2ccc3ncc(-c4cccc(OC(F)(F)F)c4)n3n2)CC1
How it was run: as §1

saracatinib = compound: CN1CCN(CCOc2cc(OC3CCOCC3)c3c(Nc4c(Cl)ccc5c4OCO5)ncnc3c2)CC1 [saracatinib]
How it was run: as §1

sotrastaurin = compound: CN1CCN(c2nc(C3=C(c4c[nH]c5ccccc45)C(=O)NC3=O)c3ccccc3n2)CC1 [sotrastaurin]
How it was run: as §1

Sequence of UniProt Q9NQZ2 (Q9NQZ2 whole entry, looked up): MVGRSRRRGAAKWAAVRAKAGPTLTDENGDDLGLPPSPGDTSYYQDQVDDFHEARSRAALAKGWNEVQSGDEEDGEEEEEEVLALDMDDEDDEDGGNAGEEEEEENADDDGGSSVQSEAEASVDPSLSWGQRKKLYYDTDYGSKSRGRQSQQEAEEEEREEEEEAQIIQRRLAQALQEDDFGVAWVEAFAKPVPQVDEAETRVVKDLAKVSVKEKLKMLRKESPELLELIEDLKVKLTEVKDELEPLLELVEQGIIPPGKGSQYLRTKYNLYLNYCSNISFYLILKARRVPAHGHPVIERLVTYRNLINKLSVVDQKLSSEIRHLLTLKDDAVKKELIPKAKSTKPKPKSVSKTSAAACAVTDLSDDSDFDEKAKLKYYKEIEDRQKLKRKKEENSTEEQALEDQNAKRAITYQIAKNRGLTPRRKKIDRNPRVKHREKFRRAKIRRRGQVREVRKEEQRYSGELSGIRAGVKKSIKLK
Sequence of UniProt Q9Y484 (Q9Y484 whole entry, looked up): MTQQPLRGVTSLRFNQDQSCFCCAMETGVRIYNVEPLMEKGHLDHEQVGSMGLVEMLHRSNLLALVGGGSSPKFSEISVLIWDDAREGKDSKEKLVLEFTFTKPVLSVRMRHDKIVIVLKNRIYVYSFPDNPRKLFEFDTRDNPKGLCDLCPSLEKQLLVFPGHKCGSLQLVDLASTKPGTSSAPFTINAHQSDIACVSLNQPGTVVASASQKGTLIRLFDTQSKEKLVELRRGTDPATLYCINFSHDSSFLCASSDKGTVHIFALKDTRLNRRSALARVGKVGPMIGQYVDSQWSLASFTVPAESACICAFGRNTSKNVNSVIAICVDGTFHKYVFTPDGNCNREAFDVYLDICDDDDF
Sequence of UniProt Q9Y6I4 (Q9Y6I4 whole entry, looked up): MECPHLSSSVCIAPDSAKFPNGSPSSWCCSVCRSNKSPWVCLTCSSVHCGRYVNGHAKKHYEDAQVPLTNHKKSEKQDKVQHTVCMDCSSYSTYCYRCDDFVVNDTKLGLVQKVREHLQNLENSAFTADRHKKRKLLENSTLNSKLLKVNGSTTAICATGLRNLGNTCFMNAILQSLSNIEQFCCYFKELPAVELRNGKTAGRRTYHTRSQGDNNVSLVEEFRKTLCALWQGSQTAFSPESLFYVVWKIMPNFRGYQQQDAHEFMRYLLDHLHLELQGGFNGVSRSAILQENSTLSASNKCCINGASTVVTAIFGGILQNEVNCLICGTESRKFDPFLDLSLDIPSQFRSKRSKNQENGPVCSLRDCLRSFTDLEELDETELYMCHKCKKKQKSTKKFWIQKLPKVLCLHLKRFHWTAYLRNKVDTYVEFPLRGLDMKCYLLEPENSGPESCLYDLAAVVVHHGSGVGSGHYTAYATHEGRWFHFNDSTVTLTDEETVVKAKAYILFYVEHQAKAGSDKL
Sequence of UniProt Q9HCS7 (Q9HCS7 whole entry, looked up): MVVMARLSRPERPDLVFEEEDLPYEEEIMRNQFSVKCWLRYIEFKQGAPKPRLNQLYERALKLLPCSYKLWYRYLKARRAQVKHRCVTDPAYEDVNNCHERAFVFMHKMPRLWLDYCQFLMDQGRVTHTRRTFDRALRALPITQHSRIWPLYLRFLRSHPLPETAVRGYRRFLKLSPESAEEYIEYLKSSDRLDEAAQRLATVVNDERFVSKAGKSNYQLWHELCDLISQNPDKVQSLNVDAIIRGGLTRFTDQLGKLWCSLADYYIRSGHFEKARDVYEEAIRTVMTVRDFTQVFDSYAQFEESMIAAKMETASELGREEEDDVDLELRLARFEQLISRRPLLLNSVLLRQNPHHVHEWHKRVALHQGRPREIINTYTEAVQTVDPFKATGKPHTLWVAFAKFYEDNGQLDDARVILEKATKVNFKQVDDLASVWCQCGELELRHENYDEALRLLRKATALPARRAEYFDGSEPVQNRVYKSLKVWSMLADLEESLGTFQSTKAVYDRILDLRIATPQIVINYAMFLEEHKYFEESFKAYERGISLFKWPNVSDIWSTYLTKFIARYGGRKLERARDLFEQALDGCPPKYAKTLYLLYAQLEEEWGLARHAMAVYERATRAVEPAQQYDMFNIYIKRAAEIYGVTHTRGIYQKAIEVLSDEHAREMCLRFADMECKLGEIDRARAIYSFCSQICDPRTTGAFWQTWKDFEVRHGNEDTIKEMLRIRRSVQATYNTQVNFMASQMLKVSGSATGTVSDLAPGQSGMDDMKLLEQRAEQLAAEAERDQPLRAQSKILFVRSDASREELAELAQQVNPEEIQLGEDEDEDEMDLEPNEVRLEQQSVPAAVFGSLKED
Sequence of UniProt Q86T24 (Q86T24 whole entry, looked up): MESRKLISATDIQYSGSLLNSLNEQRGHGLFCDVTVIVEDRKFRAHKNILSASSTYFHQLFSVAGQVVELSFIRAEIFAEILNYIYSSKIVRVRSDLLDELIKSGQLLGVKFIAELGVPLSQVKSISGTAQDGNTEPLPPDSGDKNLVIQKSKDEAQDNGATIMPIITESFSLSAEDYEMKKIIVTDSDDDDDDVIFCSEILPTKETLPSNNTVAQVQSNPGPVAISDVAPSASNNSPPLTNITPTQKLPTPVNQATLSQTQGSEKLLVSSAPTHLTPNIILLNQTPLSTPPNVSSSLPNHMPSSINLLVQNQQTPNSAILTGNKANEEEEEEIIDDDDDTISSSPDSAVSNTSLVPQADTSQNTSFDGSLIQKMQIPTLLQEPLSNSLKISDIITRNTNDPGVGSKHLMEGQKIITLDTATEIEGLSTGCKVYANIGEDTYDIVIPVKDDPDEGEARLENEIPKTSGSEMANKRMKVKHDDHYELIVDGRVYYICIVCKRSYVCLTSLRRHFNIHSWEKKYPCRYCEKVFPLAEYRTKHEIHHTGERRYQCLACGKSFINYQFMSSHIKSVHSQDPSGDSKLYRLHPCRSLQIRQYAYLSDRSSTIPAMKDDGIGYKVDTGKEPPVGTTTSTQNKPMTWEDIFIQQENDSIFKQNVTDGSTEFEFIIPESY
Sequence of UniProt Q9H269 (Q9H269 whole entry, looked up): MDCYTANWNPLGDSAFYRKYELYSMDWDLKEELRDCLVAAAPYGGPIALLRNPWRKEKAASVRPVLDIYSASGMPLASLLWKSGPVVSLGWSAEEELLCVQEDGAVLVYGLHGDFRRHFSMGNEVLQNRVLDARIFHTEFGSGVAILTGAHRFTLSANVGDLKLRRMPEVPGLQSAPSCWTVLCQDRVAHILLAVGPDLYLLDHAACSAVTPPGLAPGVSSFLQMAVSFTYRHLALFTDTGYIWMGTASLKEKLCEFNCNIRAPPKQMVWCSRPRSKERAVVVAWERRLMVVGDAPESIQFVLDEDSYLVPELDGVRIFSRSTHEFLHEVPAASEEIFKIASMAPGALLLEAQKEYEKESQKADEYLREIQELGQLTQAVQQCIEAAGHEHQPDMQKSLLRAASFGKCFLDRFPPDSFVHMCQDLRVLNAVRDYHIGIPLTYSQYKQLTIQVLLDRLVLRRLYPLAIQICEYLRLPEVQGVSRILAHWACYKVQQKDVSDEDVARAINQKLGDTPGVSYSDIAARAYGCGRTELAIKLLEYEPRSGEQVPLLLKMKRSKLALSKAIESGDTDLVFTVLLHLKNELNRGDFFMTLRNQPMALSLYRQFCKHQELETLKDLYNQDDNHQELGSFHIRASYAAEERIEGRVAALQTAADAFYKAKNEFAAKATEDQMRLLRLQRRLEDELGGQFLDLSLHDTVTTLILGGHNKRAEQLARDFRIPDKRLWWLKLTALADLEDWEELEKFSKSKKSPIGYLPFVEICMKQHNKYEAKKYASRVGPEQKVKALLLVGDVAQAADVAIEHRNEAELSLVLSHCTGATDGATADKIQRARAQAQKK
Sequence of UniProt P40818 (P40818 whole entry, looked up): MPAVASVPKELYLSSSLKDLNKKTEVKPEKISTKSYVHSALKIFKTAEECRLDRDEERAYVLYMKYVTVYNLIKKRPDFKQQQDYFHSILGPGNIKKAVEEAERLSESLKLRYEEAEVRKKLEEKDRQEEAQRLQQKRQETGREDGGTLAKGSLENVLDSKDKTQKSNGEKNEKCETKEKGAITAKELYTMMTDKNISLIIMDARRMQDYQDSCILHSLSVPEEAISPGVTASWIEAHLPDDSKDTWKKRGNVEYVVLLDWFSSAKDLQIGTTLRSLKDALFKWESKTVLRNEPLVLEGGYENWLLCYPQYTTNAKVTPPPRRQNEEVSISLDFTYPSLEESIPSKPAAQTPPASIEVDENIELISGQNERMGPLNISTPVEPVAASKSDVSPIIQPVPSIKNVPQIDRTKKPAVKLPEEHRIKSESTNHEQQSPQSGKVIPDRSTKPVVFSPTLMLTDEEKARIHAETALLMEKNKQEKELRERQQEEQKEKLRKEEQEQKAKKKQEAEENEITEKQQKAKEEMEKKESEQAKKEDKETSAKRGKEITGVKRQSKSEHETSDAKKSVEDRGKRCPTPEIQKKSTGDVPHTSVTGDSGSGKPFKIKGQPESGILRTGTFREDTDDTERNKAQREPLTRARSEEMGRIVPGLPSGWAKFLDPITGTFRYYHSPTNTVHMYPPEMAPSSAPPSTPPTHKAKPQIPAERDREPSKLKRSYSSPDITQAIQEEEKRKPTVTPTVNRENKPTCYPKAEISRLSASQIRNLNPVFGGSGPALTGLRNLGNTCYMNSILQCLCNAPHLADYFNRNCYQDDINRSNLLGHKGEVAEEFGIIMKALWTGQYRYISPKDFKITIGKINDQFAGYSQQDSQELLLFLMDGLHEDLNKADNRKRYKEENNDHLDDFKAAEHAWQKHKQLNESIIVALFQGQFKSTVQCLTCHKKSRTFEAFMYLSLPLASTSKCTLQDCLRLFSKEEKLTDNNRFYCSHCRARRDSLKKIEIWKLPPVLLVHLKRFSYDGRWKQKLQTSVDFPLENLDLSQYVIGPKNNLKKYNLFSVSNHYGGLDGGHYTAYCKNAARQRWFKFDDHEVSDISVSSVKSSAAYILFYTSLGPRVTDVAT

Target	log2 fold change (vemurafenib)	log2 fold change [1]	log2 fold change (barasertib)	log2 fold change [2]	log2 fold change (volasertib)	log2 fold change [3]	log2 fold change [4]	log2 fold change [5]	log2 fold change (saracatinib)	log2 fold change (sotrastaurin)
ZNHIT6 (UniProt Q9NWK9)	-0.001	0.035	0.009	0.023	-0.016	0.05	0.089	-0.071	-0.029	-0.005
VCPIP1 (UniProt Q96JH7)	0.008	-0.04	0.051	-0.006	-0.047	0.011	-0.12	0.049	-0.03	0.035
USP3 (UniProt Q9Y6I4)	0.041	-0.007	0.008	0.023	-0.012	-0.011	0.064	-0.041	0.011	0.011
USP48 (UniProt Q86UV5)	0.043	0.074	-0.024	0.047	-0.102	-0.057	-0.821 (active)	0.146	-0.021	-0.12
VPS28 (UniProt Q9UK41)	-0.012	0.016	0.178	-0.035	-0.012	0.067	-0.208	0.018	0.01	-0.007
ZMYM4 (UniProt Q5VZL5)	0.008	0.003	0.126	0.013	0.041	0.033	0.013	0.029	0.023	0.043
UTP3 (UniProt Q9NQZ2)	0.004	0.012	0.058	-0.009	-0.011	-0.047	0	-0.02	0.011	0.05
VPS54 (UniProt Q9P1Q0)	0.046	-0.015	-0.042	-0.037	0.068	-0.259	-0.278	0.141	0.05	-0.087
USP8 (UniProt P40818)	0	0.015	0.001	-0.008	-0.05	0.033	-0.002	-0.063	-0.006	-0.021
YTHDC2 (UniProt Q9H6S0)	0.068	0.022	0.07	-0.013	-0.027	0.025	0.025	0.005	0.015	0.022
ZBTB33 (UniProt Q86T24)	0.01	-0.017	-0.199	-0.002	-0.673 (active)	0	0.034	-0.008	0.033	0.015
WDR45 isoform 2 (UniProt Q9Y484)	-0.028	0.043	0.005	0.052	0	0.12	-0.19	0.086	0.01	0.024
WAC (UniProt Q9BTA9)	0.018	0.051	0.077	0	-0.003	0.051	0.061	0.024	0.013	-0.002
XAB2 (UniProt Q9HCS7)	0.033	0.075	-0.015	0.065	-0.02	0.05	-0.044	0.017	0.006	0
VPS16 (UniProt Q9H269)	0.038	0.009	0.007	0.063	-0.04	0.028	-0.049	-0.015	-0.017	-0.002
